According to ChEMBL document CHEMBL2218924, “A broad activity screen in support of a chemogenomic map for kinase signalling research and drug discovery” (Biochem J, 2013):

What was measured:
[1] = target: Serine/threonine-protein kinase PLK2 (Homo sapiens) (UniProt Q9NYY3); settings: at 1 µM
[2] = target: Serine/threonine-protein kinase PLK2 (Homo sapiens) (UniProt Q9NYY3); settings: at 10 µM
[3] = target: Tyrosine-protein kinase SYK (Homo sapiens) (UniProt P43405); settings: at 10 µM
[4] = target: T1, Mitogen-activated protein kinase kinase kinase 7 (Homo sapiens) (UniProt O43318); settings: at 1 µM
T1 sequence (whole entry): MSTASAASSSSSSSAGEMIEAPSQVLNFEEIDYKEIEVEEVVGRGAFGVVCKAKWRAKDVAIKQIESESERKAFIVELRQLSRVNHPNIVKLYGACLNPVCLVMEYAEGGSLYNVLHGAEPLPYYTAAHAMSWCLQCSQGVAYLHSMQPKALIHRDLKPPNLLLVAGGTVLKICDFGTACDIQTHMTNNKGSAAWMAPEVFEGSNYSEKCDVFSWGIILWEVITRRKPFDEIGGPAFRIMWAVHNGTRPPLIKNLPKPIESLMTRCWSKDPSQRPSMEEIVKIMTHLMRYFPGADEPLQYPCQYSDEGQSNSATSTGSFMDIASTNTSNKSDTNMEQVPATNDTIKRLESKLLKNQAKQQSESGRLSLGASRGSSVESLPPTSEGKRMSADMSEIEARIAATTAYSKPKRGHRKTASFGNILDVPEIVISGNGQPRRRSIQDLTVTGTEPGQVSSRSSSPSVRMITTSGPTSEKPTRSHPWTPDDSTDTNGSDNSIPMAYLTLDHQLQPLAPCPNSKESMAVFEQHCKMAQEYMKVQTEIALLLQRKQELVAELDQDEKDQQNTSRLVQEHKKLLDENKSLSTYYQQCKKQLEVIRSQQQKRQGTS

[5] = target: T1, Mitogen-activated protein kinase kinase kinase 7 (Homo sapiens); settings: at 10 µM
[6] = target: T2, Serine/threonine-protein kinase TAO3 (Homo sapiens) (UniProt Q9H2K8); settings: at 10 µM
T2 sequence (whole entry): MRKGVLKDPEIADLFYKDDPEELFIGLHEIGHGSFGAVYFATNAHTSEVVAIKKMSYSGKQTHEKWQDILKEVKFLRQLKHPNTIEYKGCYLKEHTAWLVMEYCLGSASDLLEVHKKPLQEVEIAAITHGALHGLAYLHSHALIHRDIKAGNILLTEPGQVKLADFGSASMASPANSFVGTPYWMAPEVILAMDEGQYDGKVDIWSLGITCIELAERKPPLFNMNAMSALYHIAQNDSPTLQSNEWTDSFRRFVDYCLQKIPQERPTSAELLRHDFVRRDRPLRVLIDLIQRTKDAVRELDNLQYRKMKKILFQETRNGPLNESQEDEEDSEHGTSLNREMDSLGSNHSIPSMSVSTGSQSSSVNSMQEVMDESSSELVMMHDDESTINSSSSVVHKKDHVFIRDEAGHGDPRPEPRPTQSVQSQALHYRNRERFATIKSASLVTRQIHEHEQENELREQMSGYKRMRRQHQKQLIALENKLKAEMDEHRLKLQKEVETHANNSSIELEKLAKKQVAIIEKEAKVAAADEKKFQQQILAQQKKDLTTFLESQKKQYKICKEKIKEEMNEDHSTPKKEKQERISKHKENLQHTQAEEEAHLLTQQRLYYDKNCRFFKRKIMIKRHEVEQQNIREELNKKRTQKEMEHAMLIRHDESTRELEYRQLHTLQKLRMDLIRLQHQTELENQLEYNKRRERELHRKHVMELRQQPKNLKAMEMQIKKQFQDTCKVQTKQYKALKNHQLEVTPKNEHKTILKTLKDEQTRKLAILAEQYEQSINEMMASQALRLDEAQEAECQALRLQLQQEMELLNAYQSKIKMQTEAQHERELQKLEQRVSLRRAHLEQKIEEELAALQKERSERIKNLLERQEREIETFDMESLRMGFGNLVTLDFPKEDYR

[7] = target: T3, Serine/threonine-protein kinase TBK1 (Homo sapiens) (UniProt Q9UHD2); settings: at 1 µM
T3 sequence (whole entry): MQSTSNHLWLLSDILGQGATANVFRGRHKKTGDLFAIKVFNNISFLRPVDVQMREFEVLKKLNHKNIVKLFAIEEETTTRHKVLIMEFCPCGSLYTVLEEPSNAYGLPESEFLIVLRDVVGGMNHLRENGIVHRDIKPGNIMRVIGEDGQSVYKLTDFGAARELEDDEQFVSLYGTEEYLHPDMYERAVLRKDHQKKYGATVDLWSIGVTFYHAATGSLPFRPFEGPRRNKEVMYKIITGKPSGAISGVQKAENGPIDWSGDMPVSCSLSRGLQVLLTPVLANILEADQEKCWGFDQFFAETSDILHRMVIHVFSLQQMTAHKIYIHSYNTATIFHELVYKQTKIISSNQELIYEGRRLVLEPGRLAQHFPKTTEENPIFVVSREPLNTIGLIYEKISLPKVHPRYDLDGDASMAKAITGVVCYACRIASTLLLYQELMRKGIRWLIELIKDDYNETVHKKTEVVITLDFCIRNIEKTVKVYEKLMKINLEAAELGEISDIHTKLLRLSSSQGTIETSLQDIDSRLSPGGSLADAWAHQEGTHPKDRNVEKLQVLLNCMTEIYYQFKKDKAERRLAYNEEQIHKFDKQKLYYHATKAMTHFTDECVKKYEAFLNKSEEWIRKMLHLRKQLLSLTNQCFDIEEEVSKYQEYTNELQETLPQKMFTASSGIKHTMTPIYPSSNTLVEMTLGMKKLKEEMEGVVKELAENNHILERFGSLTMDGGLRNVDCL

[8] = target: T3, Serine/threonine-protein kinase TBK1 (Homo sapiens); settings: at 10 µM
[9] = target: T4, TGF-beta receptor type-1 (Homo sapiens) (UniProt P36897); settings: at 1 µM
T4 sequence (whole entry): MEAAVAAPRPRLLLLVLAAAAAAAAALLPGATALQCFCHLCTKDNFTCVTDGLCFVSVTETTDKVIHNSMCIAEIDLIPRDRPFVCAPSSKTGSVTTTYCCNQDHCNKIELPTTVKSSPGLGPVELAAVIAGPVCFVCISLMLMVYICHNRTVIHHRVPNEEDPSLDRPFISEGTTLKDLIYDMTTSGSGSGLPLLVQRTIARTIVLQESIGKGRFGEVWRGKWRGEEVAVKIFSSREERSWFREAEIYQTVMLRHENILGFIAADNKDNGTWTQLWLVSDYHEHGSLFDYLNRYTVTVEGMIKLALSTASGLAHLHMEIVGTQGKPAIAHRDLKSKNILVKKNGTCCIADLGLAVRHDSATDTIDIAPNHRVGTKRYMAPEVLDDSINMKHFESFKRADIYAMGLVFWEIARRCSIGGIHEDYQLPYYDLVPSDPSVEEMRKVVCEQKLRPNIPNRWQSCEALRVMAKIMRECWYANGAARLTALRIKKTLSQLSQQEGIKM

[10] = target: T4, TGF-beta receptor type-1 (Homo sapiens); settings: at 10 µM
[11] = target: Serine/threonine-protein kinase 33 (Homo sapiens) (UniProt Q9BYT3); settings: at 10 µM
[12] = target: T5, Serine/threonine-protein kinase TAO1 (Homo sapiens) (UniProt Q7L7X3); settings: at 1 µM
T5 sequence (whole entry): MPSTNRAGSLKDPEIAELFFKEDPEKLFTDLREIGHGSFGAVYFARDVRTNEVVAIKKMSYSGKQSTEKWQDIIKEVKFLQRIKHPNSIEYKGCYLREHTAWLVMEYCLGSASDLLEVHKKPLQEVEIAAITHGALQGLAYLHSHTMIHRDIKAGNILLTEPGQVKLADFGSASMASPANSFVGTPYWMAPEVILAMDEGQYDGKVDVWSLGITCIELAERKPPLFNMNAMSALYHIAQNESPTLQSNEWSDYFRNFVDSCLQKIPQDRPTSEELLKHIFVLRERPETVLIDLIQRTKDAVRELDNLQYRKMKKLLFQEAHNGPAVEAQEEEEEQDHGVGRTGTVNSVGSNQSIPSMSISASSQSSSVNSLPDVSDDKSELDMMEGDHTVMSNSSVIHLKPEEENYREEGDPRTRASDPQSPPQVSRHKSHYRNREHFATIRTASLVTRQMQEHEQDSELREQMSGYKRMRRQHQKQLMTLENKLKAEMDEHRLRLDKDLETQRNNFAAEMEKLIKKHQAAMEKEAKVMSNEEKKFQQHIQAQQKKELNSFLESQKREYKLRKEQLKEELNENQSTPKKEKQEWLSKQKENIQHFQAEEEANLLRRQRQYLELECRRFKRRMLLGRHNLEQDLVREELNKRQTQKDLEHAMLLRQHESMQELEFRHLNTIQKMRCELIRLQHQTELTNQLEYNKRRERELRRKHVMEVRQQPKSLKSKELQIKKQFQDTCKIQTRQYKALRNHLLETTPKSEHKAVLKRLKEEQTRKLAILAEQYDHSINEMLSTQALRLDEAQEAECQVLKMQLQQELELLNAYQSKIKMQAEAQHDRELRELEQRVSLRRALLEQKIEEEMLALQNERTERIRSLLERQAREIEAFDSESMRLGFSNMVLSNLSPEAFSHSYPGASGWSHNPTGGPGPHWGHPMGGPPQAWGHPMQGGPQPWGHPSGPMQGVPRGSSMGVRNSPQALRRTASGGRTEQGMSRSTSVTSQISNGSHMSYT

[13] = target: T5, Serine/threonine-protein kinase TAO1 (Homo sapiens); settings: at 10 µM
[14] = target: T6, Serine/threonine-protein kinase TAO2 (Homo sapiens) (UniProt Q9UL54); settings: at 1 µM
T6 sequence (whole entry): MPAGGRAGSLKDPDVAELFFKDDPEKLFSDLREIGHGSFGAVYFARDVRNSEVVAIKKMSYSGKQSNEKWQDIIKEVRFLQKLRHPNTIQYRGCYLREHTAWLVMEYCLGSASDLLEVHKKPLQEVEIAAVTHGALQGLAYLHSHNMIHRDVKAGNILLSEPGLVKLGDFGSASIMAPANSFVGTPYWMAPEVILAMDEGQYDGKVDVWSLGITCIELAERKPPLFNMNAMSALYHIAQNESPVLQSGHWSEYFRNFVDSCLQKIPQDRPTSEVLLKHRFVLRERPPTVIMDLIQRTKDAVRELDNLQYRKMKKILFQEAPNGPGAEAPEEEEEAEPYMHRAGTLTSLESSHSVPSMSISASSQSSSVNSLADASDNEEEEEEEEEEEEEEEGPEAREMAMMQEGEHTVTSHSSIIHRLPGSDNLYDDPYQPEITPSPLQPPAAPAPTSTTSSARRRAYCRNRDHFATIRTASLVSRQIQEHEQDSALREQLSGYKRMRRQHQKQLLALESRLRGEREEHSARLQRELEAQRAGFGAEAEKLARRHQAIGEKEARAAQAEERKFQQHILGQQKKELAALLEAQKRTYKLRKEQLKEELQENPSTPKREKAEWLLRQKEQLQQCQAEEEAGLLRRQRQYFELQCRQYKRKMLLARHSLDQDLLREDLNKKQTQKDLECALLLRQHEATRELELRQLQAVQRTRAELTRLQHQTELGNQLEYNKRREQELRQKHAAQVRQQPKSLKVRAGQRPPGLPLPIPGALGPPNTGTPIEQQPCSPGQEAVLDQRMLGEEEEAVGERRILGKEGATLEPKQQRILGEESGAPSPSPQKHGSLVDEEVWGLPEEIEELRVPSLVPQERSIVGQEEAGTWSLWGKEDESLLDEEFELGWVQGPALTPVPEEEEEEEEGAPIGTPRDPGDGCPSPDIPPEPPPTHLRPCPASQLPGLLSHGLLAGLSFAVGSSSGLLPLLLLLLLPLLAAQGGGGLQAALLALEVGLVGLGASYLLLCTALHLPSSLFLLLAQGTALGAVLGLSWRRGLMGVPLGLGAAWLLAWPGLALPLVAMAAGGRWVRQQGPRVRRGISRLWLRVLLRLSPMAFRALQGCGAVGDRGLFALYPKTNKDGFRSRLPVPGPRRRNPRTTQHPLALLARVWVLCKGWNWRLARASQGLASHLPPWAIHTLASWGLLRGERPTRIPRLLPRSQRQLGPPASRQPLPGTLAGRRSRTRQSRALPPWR

[15] = target: T6, Serine/threonine-protein kinase TAO2 (Homo sapiens); settings: at 10 µM
[16] = target: T2, Serine/threonine-protein kinase TAO3 (Homo sapiens); settings: at 1 µM
[17] = target: Serine/threonine-protein kinase 33 (Homo sapiens) (UniProt Q9BYT3); settings: at 1 µM
[18] = target: Tyrosine-protein kinase SYK (Homo sapiens) (UniProt P43405); settings: at 1 µM
[19] = target: Insulin-like growth factor 1 receptor (Homo sapiens) (UniProt P08069); settings: at 1 µM
[20] = target: Insulin-like growth factor 1 receptor (Homo sapiens) (UniProt P08069); settings: at 10 µM

Sequence of Serine/threonine-protein kinase 33 (Homo sapiens) (Q9BYT3 whole entry, looked up): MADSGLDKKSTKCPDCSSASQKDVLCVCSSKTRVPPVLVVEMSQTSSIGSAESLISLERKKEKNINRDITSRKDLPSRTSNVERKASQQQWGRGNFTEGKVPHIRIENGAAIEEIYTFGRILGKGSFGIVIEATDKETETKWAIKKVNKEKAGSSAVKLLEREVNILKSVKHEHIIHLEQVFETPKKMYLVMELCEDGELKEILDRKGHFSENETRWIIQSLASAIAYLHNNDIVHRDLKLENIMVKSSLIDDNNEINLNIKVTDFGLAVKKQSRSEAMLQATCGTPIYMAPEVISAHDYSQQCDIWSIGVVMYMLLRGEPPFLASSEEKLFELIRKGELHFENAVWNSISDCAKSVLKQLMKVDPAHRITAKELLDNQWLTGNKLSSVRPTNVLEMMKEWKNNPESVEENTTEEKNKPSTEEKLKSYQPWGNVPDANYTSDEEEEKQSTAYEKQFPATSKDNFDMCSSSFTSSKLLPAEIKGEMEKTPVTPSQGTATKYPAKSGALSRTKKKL
Sequence of Serine/threonine-protein kinase PLK2 (Homo sapiens) (Q9NYY3 whole entry, looked up): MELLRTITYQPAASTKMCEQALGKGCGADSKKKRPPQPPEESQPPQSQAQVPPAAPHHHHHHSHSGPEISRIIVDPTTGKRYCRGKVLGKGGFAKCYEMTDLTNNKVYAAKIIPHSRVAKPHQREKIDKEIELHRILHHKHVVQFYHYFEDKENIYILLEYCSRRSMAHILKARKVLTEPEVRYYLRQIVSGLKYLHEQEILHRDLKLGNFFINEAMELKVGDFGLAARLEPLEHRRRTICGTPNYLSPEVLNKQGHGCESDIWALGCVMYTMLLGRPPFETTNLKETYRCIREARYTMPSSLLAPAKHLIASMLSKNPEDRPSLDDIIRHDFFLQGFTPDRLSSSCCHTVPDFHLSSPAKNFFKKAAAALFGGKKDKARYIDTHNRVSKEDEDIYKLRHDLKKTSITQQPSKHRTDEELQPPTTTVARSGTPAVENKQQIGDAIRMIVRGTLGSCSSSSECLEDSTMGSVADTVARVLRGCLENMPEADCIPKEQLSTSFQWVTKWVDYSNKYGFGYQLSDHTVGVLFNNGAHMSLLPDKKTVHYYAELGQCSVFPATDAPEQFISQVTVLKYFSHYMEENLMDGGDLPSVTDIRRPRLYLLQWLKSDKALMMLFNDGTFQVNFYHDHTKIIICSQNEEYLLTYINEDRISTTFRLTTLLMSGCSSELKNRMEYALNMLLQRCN
Sequence of Insulin-like growth factor 1 receptor (Homo sapiens) (P08069 31-736 limits assumed): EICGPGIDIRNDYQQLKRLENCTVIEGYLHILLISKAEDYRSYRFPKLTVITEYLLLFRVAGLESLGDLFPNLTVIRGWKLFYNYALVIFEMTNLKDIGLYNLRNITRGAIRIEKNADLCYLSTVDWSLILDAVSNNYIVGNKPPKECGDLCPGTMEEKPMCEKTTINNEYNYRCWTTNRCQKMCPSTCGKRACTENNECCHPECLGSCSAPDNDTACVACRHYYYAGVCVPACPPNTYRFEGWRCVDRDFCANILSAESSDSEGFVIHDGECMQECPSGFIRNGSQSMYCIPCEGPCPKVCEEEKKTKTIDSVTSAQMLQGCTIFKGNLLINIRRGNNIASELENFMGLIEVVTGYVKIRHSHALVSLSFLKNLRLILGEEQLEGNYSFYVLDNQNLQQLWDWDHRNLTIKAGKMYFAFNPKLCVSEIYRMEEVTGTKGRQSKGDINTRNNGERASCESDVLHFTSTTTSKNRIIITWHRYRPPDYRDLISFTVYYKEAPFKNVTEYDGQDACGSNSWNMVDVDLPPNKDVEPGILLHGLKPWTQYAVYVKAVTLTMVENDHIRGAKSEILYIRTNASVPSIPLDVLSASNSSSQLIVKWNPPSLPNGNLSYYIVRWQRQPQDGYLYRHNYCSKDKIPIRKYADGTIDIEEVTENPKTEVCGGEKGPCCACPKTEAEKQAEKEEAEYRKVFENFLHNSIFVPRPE
Sequence of Insulin-like growth factor 1 receptor (Homo sapiens) (P08069 741-1367 limits assumed): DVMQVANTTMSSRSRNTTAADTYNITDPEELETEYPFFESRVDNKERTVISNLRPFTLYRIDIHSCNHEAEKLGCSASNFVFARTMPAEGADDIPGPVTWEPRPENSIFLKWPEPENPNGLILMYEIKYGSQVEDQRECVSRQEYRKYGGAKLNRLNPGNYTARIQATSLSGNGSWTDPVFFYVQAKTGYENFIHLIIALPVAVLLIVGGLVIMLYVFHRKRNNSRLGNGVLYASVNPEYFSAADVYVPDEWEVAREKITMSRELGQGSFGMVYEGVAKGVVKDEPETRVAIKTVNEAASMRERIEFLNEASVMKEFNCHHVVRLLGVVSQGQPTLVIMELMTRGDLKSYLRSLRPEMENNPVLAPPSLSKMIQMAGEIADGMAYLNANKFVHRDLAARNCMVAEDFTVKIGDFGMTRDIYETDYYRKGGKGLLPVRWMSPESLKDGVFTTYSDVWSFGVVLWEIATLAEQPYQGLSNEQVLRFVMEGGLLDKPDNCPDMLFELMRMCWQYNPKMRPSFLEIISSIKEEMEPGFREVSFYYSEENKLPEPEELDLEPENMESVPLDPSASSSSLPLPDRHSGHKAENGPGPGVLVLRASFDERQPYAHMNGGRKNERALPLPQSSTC

Row | Compound | residual activity [1] [%] | residual activity [2] [%] | residual activity [3] [%] | residual activity [4] [%] | residual activity [5] [%] | residual activity [6] [%] | residual activity [7] [%] | residual activity [8] [%] | residual activity [9] [%] | residual activity [10] [%] | residual activity [11] [%] | residual activity [12] [%] | residual activity [13] [%] | residual activity [14] [%] | residual activity [15] [%] | residual activity [16] [%] | residual activity [17] [%] | residual activity [18] [%] | residual activity [19] [%] | residual activity [20] [%]
1 | c1cc(-c2cnn3cc(-c4ccc(OCCN5CCCCC5)cc4)cnc23)ccn1 | 82 | 85 | 59 | 57 | 13 | 82 | 64 | 13 | 78 | 30 |  |  |  |  |  |  |  |  |  | 
2 | CN[C@@H]1C[C@H]2O[C@@](C)([C@@H]1OC)n1c3ccccc3c3c4c(c5c6ccccc6n2c5c31)C(=O)NC4 |  |  |  |  |  |  |  | 0 | 79 | 30 |  |  |  |  |  |  |  |  |  | 
3 | COc1ccc2c(c1)/C(=C/c1cnc[nH]1)C(=O)N2 |  |  |  | 75 | 21 | 12 |  |  |  |  | 53 | 41 | 7 | 72 | 14 | 59 |  |  |  | 
4 | COc1cc2ncnc(Nc3ccc(OCc4ccccc4)cc3)c2cc1OC | 108 | 105 | 82 | 99 | 96 | 93 | 92 | 71 | 102 | 100 | 105 | 108 | 91 | 104 | 90 | 107 | 100 | 116 | 108 | 104
5 | CC(C)[C@H](CO)Nc1nc(Nc2cccc(Cl)c2)c2ncn(C(C)C)c2n1 | 101 | 86 | 60 | 73 | 20 | 32 | 90 | 66 | 95 | 93 | 53 | 82 | 26 | 98 | 49 | 82 | 89 | 102 | 48 | 12
